This is a sample that favours compounds with a hit; in the whole collection about 31% have one here.
CYP2C19 act: increases human CYP2C19 enzyme activity; recombinant CYP2C19, luciferin-H EGE luminescence; hits give high values; 0 = fully inhibited enzyme, 1 = untreated enzyme; activation factor at 5 µM; 96,000 tested, under 10 active;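 active = activation factor of at least 2 at 5 µM in the primary screen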
PLAP act: activators of human placental alkaline phosphatase | P05187 | purified PLAP enzyme, luminescent substrate read-out; hits give high values | activation fold at 20 µM | hit rate 1.2% among 96,000 | AID 696; in the data active = activation fold above about 2
CYP2C9 activ: activators of human CYP2C9 | AID 1024 | recombinant CYP2C9, luciferin-H conversion, luminescence; hits give high values; factor 1 = untreated enzyme, 0 = blocked | hit rate 1.4% among 96,000 | P11712 | activation factor at 5 µM;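 active = activation factor of 2 or more for CYP2C9 at a 5 µM dose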
Target sequence (P11712 whole entry, looked up): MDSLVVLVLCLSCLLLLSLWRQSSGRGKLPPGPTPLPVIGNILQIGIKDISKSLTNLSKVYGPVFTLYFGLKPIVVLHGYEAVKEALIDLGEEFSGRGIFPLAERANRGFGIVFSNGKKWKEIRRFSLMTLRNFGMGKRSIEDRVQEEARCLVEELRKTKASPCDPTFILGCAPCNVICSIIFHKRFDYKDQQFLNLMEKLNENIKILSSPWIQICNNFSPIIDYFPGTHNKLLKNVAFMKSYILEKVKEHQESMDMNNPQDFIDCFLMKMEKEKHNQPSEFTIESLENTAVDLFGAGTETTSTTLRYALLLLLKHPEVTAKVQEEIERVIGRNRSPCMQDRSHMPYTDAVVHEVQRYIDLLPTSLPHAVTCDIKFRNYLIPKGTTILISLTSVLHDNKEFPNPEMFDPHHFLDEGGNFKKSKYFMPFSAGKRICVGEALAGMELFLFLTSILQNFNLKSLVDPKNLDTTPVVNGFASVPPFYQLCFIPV
CYP2C19 inh: human CYP2C19 inhibition; hit rate 21% among 96,000; AID 778; inhibition, % at 5 µM; CYP2C19 Supersomes, luciferin-H EGE luminescence, 30 min;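 active = CYP2C19 inhibition above a set limit at 5 µM in the primary screen, cut at about 50% in these data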
CYP2C9 inh: inhibitors of human CYP2C9; hit rate 20% among 96,000; CYP2C9 Supersomes, luciferin-H conversion, luminescence; inhibition, % at 5 µM; P11712;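 active = blocking of liver enzyme CYP2C9 beyond about 50% at 5 µM, limit read from the data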
A number is an active result; . = inactive; / = no result given.

SMILES | CYP2C19 act | PLAP act | CYP2C9 activ | CYP2C19 inh | CYP2C9 inh
O=C(Nc1cnccn1)c1cccs1 | . | . | . | . | .
CCC1(COC(=O)Nc2cccc(Cl)c2)COC1 | . | . | . | . | .
CCC(=O)Nc1sc2c(c1C(N)=O)CCC2 | . | . | . | . | .
CSCCC1C(C#N)=C(N)Oc2n[nH]c(-c3cccs3)c21 (stereo unspecified) | . | . | . | . | 55
Cc1cc(C)cc(NC(=O)C2CCN(S(=O)(=O)c3c(C)n[nH]c3C)CC2)c1 | . | . | . | . | .
O=c1nc2n(c3cc(Cl)c(S(=O)(=O)N4CCOCC4)cc13)CCCCC2 | . | . | . | . | .
CCCCCCCCNC(=O)CCNC(=O)c1ccc(C(C)(C)C)cc1 | . | 2 | . | 55.4 | 51.8
O=C(Oc1cccnc1)c1cc(S(=O)(=O)N2CCCCC2)ccc1Cl | . | . | . | . | .
O=C1CN(C(=O)c2ccco2)C(c2ccccc2)c2cc(Cl)ccc2N1 (stereo unspecified) | . | . | . | 59 | 71
Fc1ccc(CN2CCSCC2)cc1Br | . | . | . | 84.3 | .
CCCSc1nc(SCC(=O)NCc2ccccc2)c2c3c(sc2n1)COC(C)(CC)C3 (stereo unspecified) | . | . | . | . | .
COc1ccc(Cc2nnc3c4cnn(C)c4ncn23)cc1 | . | . | . | . | .
CCCCCCS(=O)[C@H]1CS(=O)(=O)C[C@@H]1S(=O)CCCCCC (stereo partly specified) | . | . | . | . | .
CSc1ncc2c(n1)-c1cc(C)ccc1SC2 | . | . | . | . | .
c1ccc(-c2noc(-c3cccnc3)n2)nc1 | . | . | . | . | .
CCn1c(C(=O)N2CCc3ccccc3C2)cc2oc3ccccc3c21 | . | . | . | 55.3 | 53.1
COc1ccc(CN(CCN2CCOCC2)C(=O)c2c(F)cccc2F)cc1OC | . | . | . | 52.3 | .
COc1ccc(-c2oc3ncn4nc(COc5ccccc5)nc4c3c2-c2ccc(OC)cc2)cc1 | . | . | . | . | .
CCOC(=O)c1cccc(S(=O)(=O)N(CCO)Cc2cc3cc(OC)ccc3[nH]c2=O)c1 | . | . | . | 56 | .
Cc1cc(C)n2nc(SCC(=O)c3ccc[nH]3)nc2n1 | . | . | . | . | 54.6
Cc1cccc(CN2CCC(CNC(=O)C3CCCN(S(=O)(=O)c4cnc[nH]4)C3)CC2)c1 (stereo unspecified) | . | . | . | . | .
Cc1ccc(NC(=O)C2=C(O)c3sccc3N(C)S2(=O)=O)cc1 | . | . | . | . | 63.6
CC1=CN2CC(O)CN=C2C=C1 (stereo unspecified) | . | . | . | . | .
Cc1ccnc(SCC(=O)N2CCN(c3cccc(Cl)c3)CC2)n1 | . | . | . | 99.0 | .
CCOC(=O)c1ccc(NC(=S)NCCc2ccccc2)cc1 | . | . | . | . | 66
SMILES | CYP2C19 act | PLAP act | CYP2C9 activ | CYP2C19 inh | CYP2C9 inh
CCOC(=O)c1c(NC(=O)Cn2nnc(-c3ccc(Cl)cc3)n2)sc(CC)c1C | . | . | . | . | 74
CCCc1nc(NC(C)=O)c(C#N)c(-c2ccco2)c1CC | . | . | . | . | .
CCC(CC)COC(=O)C(C#N)c1nc2ccccc2nc1N1CCN(CC)CC1 (stereo unspecified) | . | . | . | 82 | 64
Cn1nnnc1SCCOc1ccc(C#N)cc1 | . | . | . | 62.2 | .
O=C(C=C1CCN(c2ncc(C(F)(F)F)cc2Cl)CC1)NNC(=O)Nc1ccc(Cl)cc1 | . | . | . | . | .
O=C(NC1CCCCC1)/C(=N\O)c1ccccn1 | . | . | . | . | .
O=C1CCCN1c1ccc(S(=O)(=O)Oc2cccc(Cl)c2)cc1[N+](=O)[O-] | . | . | . | 66.5 | .
Cc1cn(C(=O)C(C)N2C(=O)c3ccccc3C2=O)c(C)n1 (stereo unspecified) | . | . | . | 50 | .
COC(=O)COc1ccc2c(-c3ccc(OC)cc3)cc(=O)oc2c1 | . | . | . | 52 | .
COc1ccc(S(=O)(=O)N(C)CC(=O)Nc2ccccc2C(F)(F)F)cc1OC | . | . | . | 76 | .
COc1cc2nc(SCC(=O)NCCc3ccccc3)n(Cc3ccco3)c(=O)c2cc1OC | . | . | . | 65.8 | 95.9
O=C(NCCCN1CCOCC1)C1CC(=O)N(C2CCCCC2)C1 (stereo unspecified) | . | . | . | . | .
